Results reported in paper PMC5540273 (PLoS ONE, 2017).

Columns and labels:
Conditions in all cases: concentration: 1 μM, replicates: in singlicate; n = 1
[1] = test system: CSNK1A1
[2] = test system: CSNK1D
[3] = test system: CSNK1E
[4] = test system: CSNK1G1
[5] = test system: CSNK1G2
[6] = test system: CSNK1G3
[7] = test system: CSNK2A1
[8] = test system: CSNK2A2
[9] = test system: T1, CTK
T1 construct: gene MATK

[10] = test system: DAPK1
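Note: KINOMEscan kinase panel screen.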

Row | Compound | %Inh [1] [%] | %Inh [2] [%] | %Inh [3] [%] | %Inh [4] [%] | %Inh [5] [%] | %Inh [6] [%] | %Inh [7] [%] | %Inh [8] [%] | %Inh [9] [%] | %Inh [10] [%]
1 | COC(=O)c1c(-c2ccccc2)c2cc(OC)ccc2c(=O)n1Cc1ccccc1 | 9 | 0 | 0 | 8 | 0 | 0 | 0 | 27 | 26 | 37
2 | CC(C)(C)c1ccc(C(=O)Nc2cn3cc(-c4cccnc4)ccc3n2)cc1 | 41 | 78 | 92.4 | 10 | 24 | 21 | 22 | 17 | 12 | 40
3 | CC(=O)Nc1nc2cnc(Nc3cc(NC(=O)c4cccc(CCC#N)c4)ccc3C)nc2s1 | 23 | 3 | 0 | 2 | 7 | 0 | 0 | 9 | 0 | 0
4 | Cc1cc(N2Cc3ccccc3C2)nc(Nc2ccc(S(=O)(=O)N3CCOCC3)cc2)n1.Cl [GSK1669917] | 0 | 0 | 4 | 0 | 0 | 19 | 2 | 7 | 0 | 0
5 | Fc1cc(Cl)ccc1Nc1ccnc2cc(I)ccc12 [GW551191] | 0 | 5 | 35 | 4 | 0 | 20 | 0 | 0 | 0 | 19
6 | CCn1c(-c2cccnc2O)nc2cnccc21 [SB-736715] | 16 | 0 | 0 | 0 | 0 | 0 | 0 | 0 | 3 | 0
7 | Cn1cncc1-c1ccc2ncnc(Nc3ccc(OCc4ccccc4)cc3)c2c1 [GW320571] | 0 | 20 | 99.4 | 0 | 15 | 19 | 26 | 15 | 0 | 0
8 | CN(C)CCN(C)C(=O)c1cc(-c2ccncc2)c(-c2ccc(Cl)c(O)c2)o1.Cl.Cl [SB-710397] | 62 | 90 | 93.4 | 0 | 0 | 14 | 0 | 4 | 0 | 4
9 | COc1ccc(Nc2nccc(-c3cccc(NC(=O)c4cc5cc(F)ccc5[nH]4)c3)n2)cc1 [GSK1229782] | 0 | 37 | 33 | 13 | 17 | 32 | 8 | 27 | 0 | 0
10 | NC(=O)c1nnc2ccccc2c1N | 66 | 49 | 37 | 9 | 0 | 43 | 11 | 24 | 0 | 2
11 | Cn1ccc2ncnc(Oc3ccc(NC(=O)Nc4ccccc4)cc3)c21 | 4 | 13 | 5 | 0 | 11 | 0 | 14 | 0 | 0 | 11
12 | O=C(Nc1ccccc1)Nc1cccc(Oc2ccc3nccn3n2)c1 | 0 | 0 | 0 | 0 | 0 | 2 | 0 | 0 | 0 | 10
13 | O=S(=O)(c1ccc(-c2ccnc3[nH]ccc23)cc1)N1CCCC1 [GSK846226] | 0 | 7 | 41 | 5 | 0 | 37 | 4 | 6 | 0 | 58
14 | Cc1cc(NCC(c2ccccc2)c2ccccc2)nc(NCc2ccc(C(F)(F)F)cc2)n1 [GW497681] | 0 | 0 | 34 | 0 | 0 | 22 | 0 | 0 | 0 | 2
15 | Cc1ccc(C(=O)Nc2ccc(Nc3ccnc4cc(-c5ccccn5)ccc34)cc2O)cc1.Cl [GW440146] | 0 | 7 | 23 | 0 | 0 | 4 | 0 | 0 | 0 | 0
16 | COc1ccccc1-c1ccc2c(NC(=O)C3CC3)n[nH]c2n1 [SB-711239] | 10 | 0 | 2 | 0 | 5 | 11 | 0 | 0 | 0 | 0
17 | O=C(Nc1n[nH]c2nc(-c3nccs3)c(Br)cc12)C1CCCC1 [SB-742609] | 25 | 42 | 11 | 0 | 0 | 22 | 0 | 0 | 0 | 0
18 | Cn1ccc2ncnc(Oc3ccc(Nc4nc5ccccc5[nH]4)cc3)c21 | 0 | 0 | 0 | 0 | 0 | 0 | 0 | 0 | 0 | 0
